From PubChem BioAssay AID1022 (Emory University Molecular Libraries Screening Center, 2008)
The whole screen tested about 220,000 compounds, of which about 3,300 (1.5%) were called active. The entries come from a sample that favours actives as a whole. Values without a mark were called inactive.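 The calls were made as follows: active = compounds that cut the protein-peptide binding signal by more than 50% relative to plate controls in a single-dose test; inactive = the rest.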

Molecular target: Induced myeloid leukemia cell differentiation protein Mcl-1 (Homo sapiens) (UniProt Q07820)
Sequence (Q07820 whole entry, looked up): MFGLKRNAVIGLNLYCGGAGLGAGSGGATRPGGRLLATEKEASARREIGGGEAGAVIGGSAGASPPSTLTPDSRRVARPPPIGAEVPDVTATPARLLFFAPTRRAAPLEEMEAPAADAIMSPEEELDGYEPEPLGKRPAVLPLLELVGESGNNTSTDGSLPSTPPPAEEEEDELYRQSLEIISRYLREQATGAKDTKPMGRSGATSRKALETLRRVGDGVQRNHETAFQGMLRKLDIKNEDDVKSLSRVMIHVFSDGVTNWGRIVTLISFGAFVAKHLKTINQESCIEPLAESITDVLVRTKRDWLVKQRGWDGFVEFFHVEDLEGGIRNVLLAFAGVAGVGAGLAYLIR
Experiment: disruptors of Mcl-1 and Noxa BH3 peptide – biochemical, TR-FRET, 1536-well, primary screen (AID 1022);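 also: His-tagged Mcl-1 with rhodamine Noxa BH3 peptide and terbium anti-His antibody; 0% = Mcl-1 plus Noxa peptide wells and 100% = peptide-only wells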
Details: TR-FRET Mcl-1/Noxa peptide binding, 2 h; at 21.7 µM; active compounds read high

**Q.** O=C(COC(=O)CCC(=O)c1cccs1)NCc1ccco1 was tested. Which inhibition did it give?
**A.** 41%

**Q.** How did the inhibition turn out when O=C(CC12CC3CC(CC(C3)C1)C2)NCc1ccco1 was run?
**A.** 2.69%

**Q.** How did the inhibition turn out when O=C(COC(=O)C12CC3CC(CC(C3)C1)C2)NCc1ccco1 was run?
**A.** 54.8% (active)

**Q.** COc1ccc(NC(=S)N2CCc3cc(OC)c(OC)cc3C2)cc1 was tested. Which inhibition did it give?
**A.** 11.1%

**Q.** For CC(/C=N/NC(=O)c1ccncc1)=C\c1ccco1, which inhibition is on record?
**A.** 16.1%

**Q.** Which inhibition does the source give for CC(/C=N/NC(=O)c1cc(-c2ccc3ccccc3c2)n[nH]1)=C\c1ccco1 here?
**A.** 78.8% (active)

**Q.** With Cc1ccc(-c2cc(C(=O)N/N=C/C=C/c3ccco3)c3ccccc3n2)cc1C as the molecule, how does the inhibition read?
**A.** 19.7%

**Q.** With COc1ccc(NC(=O)CSc2ncnc3[nH]ncc23)cc1 as the molecule, how does the inhibition read?
**A.** 16.1%

**Q.** For CCN(CC)c1ccc(NC(=O)C2CCC(CNc3c(N4CCCC4)c(=O)c3=O)CC2)c(C)c1 (stereo not drawn), which inhibition is on record?
**A.** 19.7%

**Q.** With O=[N+]([O-])c1ccc(N2CCN(c3ccc(O)cc3)CC2)c(Cl)c1 as the molecule, how does the inhibition read?
**A.** 65.2% (active)

**Q.** With COc1ccc(N2CCN(c3ccc([N+](=O)[O-])cc3Cl)CC2)cc1 as the molecule, how does the inhibition read?
**A.** 11.9%

**Q.** How did the inhibition turn out when O=C(O)C1CCN(c2ccc([N+](=O)[O-])cc2[N+](=O)[O-])CC1 was run?
**A.** 23.9%

**Q.** Which inhibition does the source give for O=C(N/N=C/c1ccc([N+](=O)[O-])cc1)c1c[nH]c2ccccc12 here?
**A.** 14.4%

**Q.** Which inhibition does the source give for Cc1nc2ccccc2cc1C(=O)N/N=C/c1ccc([N+](=O)[O-])cc1 here?
**A.** 9.39%

**Q.** Which inhibition does the source give for O=C(N/N=C/c1ccc(Cl)cc1)c1nc2ccc([N+](=O)[O-])cc2c(=O)[nH]1 here?
**A.** 71.4% (active)

**Q.** With CN1CCc2ccccc2C1Cc1ccccc1NC(=O)c1sc2ccccc2c1Cl (stereo not drawn) as the molecule, how does the inhibition read?
**A.** -2.87%

**Q.** For FC(F)(F)c1nc(-c2ccccc2)ncc1-c1nnnn1-c1ccccc1, which inhibition is on record?
**A.** 35.2%

**Q.** Which inhibition does the source give for C=CCNC(=S)N/N=C/c1ccc(C)s1 here?
**A.** 7.32%

**Q.** Which inhibition does the source give for Fc1ccc(-c2ccc(-c3nn4c(-c5ccco5)nnc4s3)o2)cc1 here?
**A.** 71% (active)

**Q.** With Cc1nnc2sc(-c3ccco3)nn12 as the molecule, how does the inhibition read?
**A.** 3.91%

**Q.** For FC(F)(F)c1nnc2sc(-c3ccco3)nn12, which inhibition is on record?
**A.** 2.95%

**Q.** Which inhibition does the source give for Cc1ccc(OCC(=O)Nc2nnc(-c3ccco3)s2)cc1 here?
**A.** 17.5%

**Q.** For COc1ccc(OCC(=O)Nc2nnc(-c3ccco3)s2)cc1, which inhibition is on record?
**A.** 87.4% (active)

**Q.** Which inhibition does the source give for CNc1nnc(-c2ccco2)s1 here?
**A.** 6.49%

**Q.** For Cc1c([N+](=O)[O-])c(N)nn1C, which inhibition is on record?
**A.** 12.1%

**Q.** How did the inhibition turn out when Cc1ccc(-c2nc(CS(=O)CC(=O)NC3CCCC3)c(C)o2)cc1 (stereo not drawn) was run?
**A.** 10%

**Q.** With COc1ccc(-c2nc(CS(=O)CC(=O)N3CCc4ccccc4C3)c(C)o2)cc1 (stereo not drawn) as the molecule, how does the inhibition read?
**A.** 18.7%

**Q.** With Cc1ccc(-c2nc(CS(=O)CC(=O)N3CCN(c4ncccn4)CC3)c(C)o2)cc1 (stereo not drawn) as the molecule, how does the inhibition read?
**A.** 54.7% (active)
